# Shown are actives, neighbours in structure and some others; about 5.5% of the full set was active somewhere.
# VP16 counter – inhibits Gal4-VP16 luciferase reporter, ROR gamma counter-screen; Potency, µM (series often up to 53.6 µM), for inactives: at the top dose activity, negative = inhibition, hits mostly inhibitors; Drosophila S2 Gal4-VP16 UAS-luciferase, luminescence, 20 h; AID 2546; 310,000 compounds, 3.5% hits;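 also: Gal4-VP16 expression switched on by copper sulfate through the metallothionein promoter; potency is read from the fitted curve at half-maximal effect; % is scaled to controls: 0 for no effect and ±100 for the full control effect; nearly all actives have a fitted effect of over 50% in size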
# RORg inh – inhibitors of mouse ROR gamma transcriptional activity; P51450; Drosophila S2 Gal4-RORgamma UAS-luciferase reporter, 20 h; Potency, µM (top dose mostly 53.6 µM), for inactives: top-dose activity change, negative = inhibition, usual class: inhibitors; 310,000 compounds, 5.4% hits; also: potency is read from the fitted curve at half-maximal effect; % is scaled to controls: 0 for no effect and ±100 for the full control effect; nearly all actives have a fitted effect of over 60% in size
#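 Stable Schneider cell line, Gal4 DNA-binding domain fused to ROR gamma, UAS-luciferase. Cmpd 1 hr RT → CuSO4 700 uM final → 20 hr RT → luciferase reagent 10 min → luminescence.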
# MBNL1-CUG inh – inhibitors of human MBNL1 binding to CUG repeat RNA | Q9NR56 | TR-FRET MBNL1-His/biotin-(CUG)12 binding, 665/545 ratio | Potency, µM (doses to about 57.5 µM), for the others: top-dose activity change, negative = inhibition, hits mostly inhibitors | 280,000 compounds, 0.036% hits | AID 2675; active = well fitted inhibition curve with a large enough effect in the signal ratio, with a control signal flat, not every such curve was filed as active; inconclusive = small, poorly fitted or top-dose-only effect, or effect the other way, or a change in a side signal; inactive = no such curve, though single readings can be large or run the other way; the % refers to the signal ratio; also: potency is read from the fitted curve at half-maximal effect; % is scaled to controls: 0 for no effect and ±100 for the full control effect
#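 TR-FRET between His-tagged MBNL1 and biotin-(CUG)12 RNA, detected with Tb anti-His antibody (0.055 ng/ul) and streptavidin-XL665 (5 nM), 60 min at room temperature. Compounds titrated 92 nM to 58 uM; 665/545 nm ratio normalized to buffer and complex controls.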
# CBFb-RUNX1 inh – CBF-beta/RUNX1 interaction disruption; Potency, µM (titrated, usually from 59.8 µM), inactives show at the highest dose activity, negative = inhibition, most hits filed as inhibitors; Q01196+Q13951; AlphaScreen CBFb-His/RUNX1-biotin binding, biochemical; 230,000 tested, under 10 active; also: % of control where 0% means no effect
# Target sequence (Q01196 whole entry, looked up): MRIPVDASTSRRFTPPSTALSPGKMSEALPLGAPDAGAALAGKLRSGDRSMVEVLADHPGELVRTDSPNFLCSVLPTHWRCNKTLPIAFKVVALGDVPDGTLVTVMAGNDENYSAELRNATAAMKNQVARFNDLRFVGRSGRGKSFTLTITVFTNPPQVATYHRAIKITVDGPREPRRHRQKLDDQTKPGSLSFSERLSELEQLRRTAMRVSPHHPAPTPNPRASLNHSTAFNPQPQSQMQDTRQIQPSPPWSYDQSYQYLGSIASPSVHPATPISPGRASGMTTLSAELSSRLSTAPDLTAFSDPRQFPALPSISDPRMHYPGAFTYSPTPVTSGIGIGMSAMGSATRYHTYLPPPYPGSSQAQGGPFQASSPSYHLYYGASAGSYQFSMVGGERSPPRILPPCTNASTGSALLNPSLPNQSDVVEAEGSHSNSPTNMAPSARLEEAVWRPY
# Target sequence (Q13951 whole entry, looked up): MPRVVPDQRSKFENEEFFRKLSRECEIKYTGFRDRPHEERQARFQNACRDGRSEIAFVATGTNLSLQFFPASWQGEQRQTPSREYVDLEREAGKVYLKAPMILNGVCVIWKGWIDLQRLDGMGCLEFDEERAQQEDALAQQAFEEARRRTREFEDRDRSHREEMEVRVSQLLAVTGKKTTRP
#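 Interaction loss through any mechanism counts as activity. Pre-formed complex of His-CBF-beta and biotin-RUNX1 (30 nM apiece) is incubated with compound 15 min, then with 50 ng nickel and 50 ng streptavidin beads for 90 min before AlphaScreen detection.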
# Six1-Eya2 blk – inhibitors of human Six1/Eya2 interaction; Q15475+O00167; AlphaScreen GST-Six1/His-Eya2 binding, biochemical; hits give low values; activity change, % (no concentration beside the values); 360,000 compounds, 0.56% hits; in the data active = activity change below about -65%; inconclusive = mostly about -30% to -63%; also: % is scaled to controls: 0 for no effect and ±100 for the full control effect
#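 AlphaScreen luminescence read after one hour at 37 °C in darkness. Pin-transferred compounds met GST-Six1 and His-Eya2 protein (5X stock 250 nM/500 nM) plus glutathione donor and Ni-chelate acceptor beads (5X, 50 ug/mL).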
# CtBP-E1A blk – inhibitors of CtBP/E1A interaction; AlphaScreen GST-E1A/His-CtBP binding, 1536-well; hits give low values; activity change, % (no concentration beside the values); 340,000 compounds, 0.49% hits; AID 651724; in the data active = activity change below about -65%; inconclusive = mostly about -30% to -63%; also: % is scaled to controls: 0 for no effect and ±100 for the full control effect
#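 Homogeneous bead-based format: GST-tagged E1A captured on glutathione donor beads, His-tagged CtBP on nickel acceptor beads; compounds precede bead addition by 2 h at 37 °C.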
# Starred values were filed as active, the others as inactive; u = inconclusive; x = no result shown; [ ] = remark or other dose. Unless noted, calls follow the shape of the dose curve; as a rule, active = well fitted curve in the direction sought with a large enough effect; inconclusive = small, poorly fitted or top-dose-only effect, or another doubt; inactive = no such curve, though single readings can be large; an effect the other way counts as inactive or inconclusive.
SMILES,VP16 counter,RORg inh,MBNL1-CUG inh,CBFb-RUNX1 inh,Six1-Eya2 blk,CtBP-E1A blk
COc1cc(/C=N/NC(=O)c2ccc3c(c2)OCO3)ccc1O,7.1µM*,8.9µM*,u,x,0,22
Clc1ccc(C2CC(c3cccs3)n3ncnc3N2)c(Cl)c1 (configuration not stated),u,11µM*,-2%,13%,4,0
O=C(CSc1n[nH]c(-c2ccccn2)n1)Nc1cccc(Cl)c1,2.8µM*,1.8µM*,2%,x,-93*,-97*
O=C1N/C(=N/N=C/c2ccccc2O)SC1Cc1ccc(F)cc1 (configuration not stated),8.9µM*,2.8µM*,-3%,1%,3,5
CCn1c(=S)[nH]c2cc(C(=O)O)ccc21,-1%,-9%,-9%,4%,x,x
CN1CCN(C(=S)NC(=O)/C=C/c2cccs2)CC1,u,10µM*,12%,21%,7,3
CCSCc1nnc(SCC(=O)Nc2nccs2)n1CC,1%,-27%,-3%,12%,17,0
COc1ccc(-c2nc3c(c4c2C[C@H](c2ccccc2)OC4)CN(C(=O)NCCc2c[nH]c4ccccc24)CC3)c(C)c1,x,x,x,-1%[13.1 µM],x,x
Cc1ccc2nc(-c3ccc(NC(=O)COC(=O)c4cncc(Br)c4)cc3)sc2c1,10µM*,1.3µM*,27%,1%,6,-12
Cc1ccc2c(C(=O)CN3CCN(C(=O)c4ccco4)CC3)c(C)[nH]c2c1,-8%,u,x,3%,-9,8
O=C1NC[C@H](Cc2ccc(O)cc2)N(C[C@@H]2CCCN2C[C@H](Cc2ccc(O)cc2)N2C[C@H](Cc3ccccc3)N(CCc3ccccc3)C(=O)C2=O)C1=O,x,x,x,x,-15,-1
CCn1c(-c2cc(OC)c(OC)c(OC)c2)n[nH]c1=S,19%,u,-5%,2%,-1,1
COC(=O)[C@@]1(Cc2ccc(OC)cc2)[C@@H]2[C@@H](CC(=O)[C@H]2CC(=O)C(=O)N2CCCC2)CN1C(=O)c1ccccc1,4%,-16%,x,5%,x,x
CC(OC(=O)c1ccc(-n2cnnn2)cc1)C(=O)N(C)c1ccccc1 (configuration not stated),x,x,x,x,1,1
O=C(Nc1ccc(F)cc1)C(CCc1ccccc1)N1CCN(c2cccc(C(F)(F)F)n2)CC1 (configuration not stated),x,x,x,x,3,-1
O=C(Nc1ccccc1)N1CCC2(CC1)CCN(S(=O)(=O)c1ccccc1)CC2,0%,15%,x,x,x,x
CCN(C[C@H]1N[C@@](C)(C(=O)OC)[C@H]2C(=O)N(C)C(=O)[C@@H]12)S(=O)(=O)c1ccc(C)cc1,x,x,x,x,6,5
COc1ccccc1CN1CCCC2(CCN(C(=O)c3cnccn3)CC2)C1,-10%,0%,x,x,x,x
O=C(Nc1nnc([C@H]2C[C@H](O)[C@@H](CO)O2)s1)Nc1cccc2c1CCCC2,x,x,x,x,27,0
N=c1c2c(-c3ccccc3)c(-c3ccccc3)n(Cc3ccccc3)c2ncn1CCCn1ccnc1,10µM*,10µM*,-3%,3%,-6,-1
COc1ccc(C(=O)NC(=S)NCc2ccco2)cc1Br,6.3µM*,3.5µM*,-8%,x,-11,-4
c1nnc(NC2=NCCC2)s1,3%,-24%,12%,-6%,10,0
O=C(Nc1nnc(CCc2ccccc2)s1)c1cccc(F)c1,-17%,18µM*,8%,x,7,x
CC(=O)c1ccc(-n2cc(-c3ccc(C(C)(C)C)cc3)[n+]3c2SCCC3)cc1,11µM*,-22%,-3%,10%,12,-16
Cc1ccc(N=Nc2c(N)nn3c(C)cc(C)nc23)cc1,u,u,u,-5%,-20,-20
SMILES,VP16 counter,RORg inh,MBNL1-CUG inh,CBFb-RUNX1 inh,Six1-Eya2 blk,CtBP-E1A blk
O=c1[nH]c2ccc(Cl)cc2c(-c2ccccc2)c1SC(=S)N1CCCCC1,7.1µM*,5.6µM*,12%,-25%,-28,-27
CC(C)(C)Nc1nc(NN)nc(NC(C)(C)C)n1,20µM*,7.1µM*,-5%,-27%,-7,-10
Oc1c(Cl)cc(Cl)cc1CNc1nccs1,-3%,0%,-3%,x,-65*,-83*
COC(=O)NC(/C=C/c1ccccc1)C(C(C)=O)C(=O)OC (configuration not stated),-18%,-3%,x,-2%,x,x
CCn1c(-c2csc(-c3ccccc3)n2)n[nH]c1=S,6.3µM*,2.5µM*,14%,-5%,3,-4
CC(C)N=C1NN=C(c2ccc(F)cc2)CS1,u,7.1µM*,-5%,-3%,-4,0
CCCCn1nnnc1C(c1cc2ccccc2o1)N1CCCN(C(=O)OC(C)(C)C)CC1 (configuration not stated),x,x,x,x,-2,-1
Fc1ccc(NC(=S)N2CCN(c3ccccn3)CC2)cc1Cl,x,x,x,x,-2,-3
COc1ccc(CC(=O)n2c(CC#N)nc3ccccc32)cc1OC,u,11µM*,-14%,3%,-9,-2
O=C(Nc1cccc2cccnc12)c1ccc(Br)cc1Br,2%,-13%[1.91 µM],-8%,x,13,0
CC(=O)N1CCN(c2ccc(NC(=S)NC(=O)COc3ccc(C(C)(C)C)cc3)cc2)CC1,u,39%[10 µM],x,-5%,2,0
Nc1nc(=S)[nH]c2c1C1(CCCCC1)Cc1ccccc1-2,4µM*,2.2µM*,x,5%,10,-15
Cc1occc1C(=O)N/N=C/c1ccc2c(c1)OCO2,u,7.9µM*,9%,10%,-4,7
Cn1ncc(Cl)c1C(=O)N/N=C/c1ccccn1,-1%,1%,u,-15%,-80*,-75*
C=CCNC(=S)Nc1ccc(Cl)cc1,u,16µM*,-8%,23%,-2,x
FC(F)(F)Sc1ccc(NC(=S)NCc2ccccc2)cc1,u,13µM*,-3%,22%,8,x
O=c1c2cc(N3CCOCC3)ccc2[nH]c(=S)n1Cc1ccccc1Cl,u,u,57%,-4%,21,2
CCOc1ccc(OCCC(=O)Nc2ccccc2C(=O)NC2CC2)cc1,x,x,x,x,4,-1
CNC(=S)NNc1ccccc1[N+](=O)[O-],6%,16µM*,x,-8%,0,-1
Cc1nonc1OCCNCc1c(C(=O)N(C)C)nc2ccc(Cl)cn12,2.8µM*,3.2µM*,12%,-25%,3,3
COc1c2ccccc2nc2occc12,-10%,u,x,19%,x,x
COc1ccc(/C=N/Nc2nnc(-c3ncc[nH]3)c3ccccc23)cc1,4.5µM*,2.8µM*,2%,-11%,-10,-8

# Screening data from PubChem.
